27 compounds from PubChem BioAssay (Tox21) can be followed below.

Experiment [1] can be described thus: qHTS assay to identify small molecule antagonists of the glucocorticoid receptor (GR) signaling pathway - cell viability counter screen (AID 720693; also: nearly all actives have a fitted effect of over 55% in size; also: potency is read from the fitted curve at half-maximal effect; as to viability change, negative = cytotoxic: % is scaled to controls: 0 for no effect and ±100 for the full control effect). (In general: In qHTS, concentration-response curves come from the screen itself.)
Experiment [2] is described as follows: qHTS assay for identifying genotoxic compounds that show differential cytotoxicity against isogenic chicken DT40 cell lines with known DNA damage response pathways - wild type cell line (AID 743012). Also: nearly all actives have a fitted effect of over 60% in size. Also: potency is read from the fitted curve at half-maximal effect. As to activity change, negative = cytotoxicity: % is scaled to controls: 0 for no effect and ±100 for the full control effect. In short, it runs like this:
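Cells (DT40 wild type, 300/well) are treated with DMSO-dissolved compounds after a ~0.5 h pre-incubation and kept 40 h at 37 C/5% CO2. Viability is then measured by CellTiter-Glo luminescence following 30 min at room temperature.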

A short description of experiment [3]: qHTS assay for identifying genotoxic compounds that show differential cytotoxicity against isogenic chicken DT40 cell lines with known DNA damage response pathways - Rev3 mutant cell line (AID 743014). Also: nearly all actives have a fitted effect of over 55% in size. Also: potency is read from the fitted curve at half-maximal effect. As to activity, negative = cytotoxicity: % is scaled to controls: 0 for no effect and ±100 for the full control effect.
A short description of experiment [4]: qHTS assay for identifying genotoxic compounds that show differential cytotoxicity against isogenic chicken DT40 cell lines with known DNA damage response pathways - Rad54/Ku70 mutant cell line (AID 743015). Also: nearly all actives have a fitted effect of over 60% in size. Also: potency is read from the fitted curve at half-maximal effect.
Experiment [5] in a line: qHTS assay to identify small molecule antagonists of the androgen receptor (AR) signaling pathway - cell viability counter screen (AID 743033; also: % is scaled to controls: 0 for no effect and ±100 for the full control effect; nearly all actives have a fitted effect of over 45% in size).
A short description of experiment [6]: qHTS assay to identify small molecule antagonists of the androgen receptor (AR) signaling pathway using the MDA cell line - cell viability counter screen (AID 743041; also: % is scaled to controls: 0 for no effect and ±100 for the full control effect; nearly all actives have a fitted effect of over 45% in size). In short, it runs like this:
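Same-well cytotoxicity was assessed by CellTiter-Fluor in MDA-kb2 AR-luc cells after 16 h of compound treatment under R1881 agonism.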

The target in experiment [7] is Androgen receptor (Homo sapiens) (UniProt P10275). The experiment is described as follows: qHTS assay to identify small molecule agonists of the androgen receptor (AR) signaling pathway (AID 743036; active = well fitted activation curve with a large enough effect in the signal ratio in the repeat runs, with a control signal flat, not every such curve was filed as active; the % refers to the signal ratio; also: % is scaled to controls: 0 for no effect and ±100 for the full control effect). In short, it runs like this: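 Agonist activity was scored by beta-lactamase reporter fluorescence in stably transfected HEK293 cells exposed to compounds for 16 h at 37C and 5% CO2. Substrate loading took 2 h at room temperature.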
Androgen receptor (Homo sapiens), sequence (P10275 whole entry, looked up): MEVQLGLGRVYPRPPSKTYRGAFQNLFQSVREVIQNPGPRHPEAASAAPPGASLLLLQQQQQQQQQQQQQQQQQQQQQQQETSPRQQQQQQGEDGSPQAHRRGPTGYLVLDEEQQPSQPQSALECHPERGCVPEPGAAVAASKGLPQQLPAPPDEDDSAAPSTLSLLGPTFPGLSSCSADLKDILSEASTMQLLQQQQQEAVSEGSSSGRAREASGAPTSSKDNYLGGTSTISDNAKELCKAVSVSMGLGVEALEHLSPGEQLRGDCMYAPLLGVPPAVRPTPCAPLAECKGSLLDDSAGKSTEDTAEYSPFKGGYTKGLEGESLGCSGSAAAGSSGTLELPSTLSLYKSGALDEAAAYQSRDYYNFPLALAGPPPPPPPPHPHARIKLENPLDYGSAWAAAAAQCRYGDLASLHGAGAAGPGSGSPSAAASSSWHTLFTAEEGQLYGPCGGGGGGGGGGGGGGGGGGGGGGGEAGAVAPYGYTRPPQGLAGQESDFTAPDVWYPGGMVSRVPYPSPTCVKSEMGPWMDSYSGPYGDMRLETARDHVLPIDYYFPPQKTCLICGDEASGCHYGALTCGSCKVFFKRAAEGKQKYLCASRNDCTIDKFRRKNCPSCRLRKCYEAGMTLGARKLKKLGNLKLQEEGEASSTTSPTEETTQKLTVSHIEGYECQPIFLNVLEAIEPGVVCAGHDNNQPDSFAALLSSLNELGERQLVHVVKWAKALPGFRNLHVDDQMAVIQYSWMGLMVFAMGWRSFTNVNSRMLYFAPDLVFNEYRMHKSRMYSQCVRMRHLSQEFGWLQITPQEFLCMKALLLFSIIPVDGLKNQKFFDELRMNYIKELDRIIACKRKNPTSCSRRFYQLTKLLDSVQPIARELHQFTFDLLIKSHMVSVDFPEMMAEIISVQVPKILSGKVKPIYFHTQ

Experiment [8] shares this target. The experiment is described as follows: qHTS assay to identify small molecule agonists of the androgen receptor (AR) signaling pathway using the MDA cell line (AID 743040; also: % is scaled to controls: 0 for no effect and ±100 for the full control effect; nearly all actives have a fitted effect of over 20% in size). In short, it runs like this:
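Human breast carcinoma MDA-kb2 reporter cells (MMTV-luc, AR/GR elements) were treated for 16 h at 37C in 0% CO2 following a 5 h settling period. Signal was quantified by ONE-Glo luminescence.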

For experiment [9] the target is unchanged. The experiment is described as follows: qHTS assay to identify small molecule antagonists of the androgen receptor (AR) signaling pathway using the MDA cell line (AID 743042; also: % is scaled to controls: 0 for no effect and ±100 for the full control effect; nearly all actives have a fitted effect of over 55% in size). In short, it runs like this: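 MDA-kb2 breast carcinoma cells carrying MMTV-luciferase (AR/GR responsive) were co-treated with compounds and the agonist R1881 for 16 h at 37C. Inhibition read as ONE-Glo luminescence; CellTiter-Fluor fluorescence measured in parallel for cytotoxicity.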

Experiment [10] shares this target. The experiment is described as follows: qHTS assay to identify small molecule antagonists of the androgen receptor (AR) signaling pathway (AID 743035; active = well fitted inhibition curve with a large enough effect in the signal ratio in the repeat runs, not every such curve was filed as active; the % refers to the signal ratio; also: potency is read from the fitted curve at half-maximal effect). The essentials:
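Antagonism is scored as loss of R1881-driven beta-lactamase reporter expression in HEK293 cells carrying the reporter under a UAS element, after 16 h co-treatment at 37C and a 2 h room-temperature FRET substrate read.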

Each structure is given as a SMILES string. Values joined by “and” are separate entries in the source; they are usually repeats but may differ in a detail not shown here. Equal values may be shown once. A number with no mark means an inactive call. Results filed as inconclusive are left out. Active and inactive are the calls of the source. Unless noted, calls follow the shape of the dose curve; as a rule, active = well fitted curve in the direction sought with a large enough effect in the repeat runs; inconclusive = weak or mixed curves; inactive = no such curve, though single readings can be large; an effect the other way counts as inactive or inconclusive.

As for `Clc1ccc(Cn2c(CN3CCCC3)nc3ccccc32)cc1`, the Potency result in [1], in experiment [5] and in experiment [6] was “inactive” each time. In addition, the Potency was 4.03 µM (active) in experiment [2], 2.54 µM (active) in experiment [3] and 7.17 µM (active) in experiment [4].

For the compound `Nc1ccccc1S(=O)(=O)c1ccccc1`, the Potency result in experiment [1], in [2], in [3], in experiment [4], in experiment [5] and in [6] was “inactive” in each case.

Turning to `O=P(O)(OCc1ccccc1)OCc1ccccc1`, the Potency entry in [1], in experiment [2], in experiment [3], in experiment [4], in experiment [5] and in experiment [6] was “inactive” each time.

With `C=CCOc1ccccc1OCC(O)CNC(C)C` (stereo not given), the Potency result in experiment [1], in experiment [2], in [3], in experiment [4], in experiment [5] and in [6] was “inactive” each time.

Consider `CCOC(=O)c1cccnc1`, for which the Potency result in experiment [1], in experiment [2], in [3], in [4], in experiment [5] and in experiment [6] was “inactive” throughout.

As for `CC(C)(C)Cl`, the Potency result in experiment [1], in [2], in experiment [3], in experiment [4], in experiment [5] and in experiment [6] was “inactive” throughout.

In the case of `Brc1c2ccccc2c(Br)c2ccccc12`, the viability change, negative = cytotoxic in experiment [1] is -12.6% [at 7.04 µM]; in [6], 2.16% [at 8.47 µM]. Also, the activity change, negative = cytotoxicity in experiment [2] was 2.6% [at 8.52 µM]; in experiment [4], 3.28% [at 8.55 µM]; in experiment [5], 0.327% [at 7.04 µM]. Besides, the activity, negative = cytotoxicity in experiment [3] was 2.95% [at 8.53 µM].

Consider `O=C(O)CC(=O)C(=O)O`, for which the Potency result in experiment [1], in experiment [2], in [3], in experiment [4], in [5] and in experiment [6] was “inactive” throughout.

`O=[N+]([O-])c1cccc(S(=O)(=O)O)c1`: the Potency entry in experiment [1], in experiment [2], in [3], in experiment [4], in experiment [5] and in [6] was “inactive” in each case.

In the case of `CCC(C)O` (stereo not given), the Potency entry in experiment [1], in [2], in experiment [3], in experiment [4], in experiment [5] and in [6] was “inactive” in each case.

As for `CC(=O)c1ccc2c(c1)N(CCCN1CCC(CCO)CC1)c1ccccc1S2`, the Potency entry in experiment [1], in experiment [5] and in experiment [6] was “inactive” in each case. Also, the Potency was 12.7 µM (active) in experiment [2], 12.7 µM (active) in experiment [3] and 11.4 µM (active) in [4].

`C/C=C/C(=O)CC`: the Potency entry in experiment [1], in experiment [2], in experiment [3], in [4], in experiment [5] and in [6] was “inactive” in each case.

In the case of `Cc1ncc(CO)c(C=O)c1O`, the Potency result in experiment [1], in experiment [2], in [3], in experiment [4], in experiment [5] and in experiment [6] was “inactive” throughout.

For the compound `CNCCCCOc1ccccc1Cc1ccccc1`, the Potency result in experiment [1], in experiment [5] and in [6] was “inactive” throughout. In addition, the Potency was 4.22 µM (active) in experiment [2], 3.35 µM (active) in experiment [3] and 5.31 µM (active) in experiment [4].

In the case of `CCC(C)c1cc(C(C)(C)C)c(O)c(C(C)(C)C)c1` (stereo not given), the Potency result in experiment [1], in [2], in experiment [3], in experiment [4], in experiment [5] and in experiment [6] was “inactive” throughout.

As to `O=C1c2ccccc2S(=O)(=O)N1CCCCN1CCN(c2ncccn2)CC1`, the Potency entry in experiment [1], in experiment [2], in [3], in experiment [4], in experiment [5] and in [6] was “inactive” in each case.

For the compound `CCCCCCCC/C=C\CCCCCCCC(=O)OCC`, the Potency result in experiment [1], in experiment [2], in experiment [3], in experiment [4], in experiment [5] and in experiment [6] was “inactive” each time.

In the case of `COC(C)(C)CCO`, the Potency result in experiment [1], in [2], in experiment [3], in experiment [4], in experiment [5] and in experiment [6] was “inactive” throughout.

With `CC(CC=O)c1ccccc1` (stereo not given), the Potency result in experiment [1], in [2], in experiment [3], in [4], in [5] and in [6] was “inactive” in each case.

With `CC1(c2ccccc2)OC(C(=O)O)=CC1=O` (stereo not given), the Potency result in experiment [1], in experiment [2], in experiment [3], in experiment [4], in experiment [5] and in experiment [6] was “inactive” each time.

In the case of `CCCCO`, the Potency entry in experiment [1], in experiment [2], in [3], in experiment [4], in experiment [5] and in [6] was “inactive” each time.

In the case of `CCc1c(C(=O)NN2CCCCC2)nn(-c2ccc(Cl)cc2Cl)c1-c1ccc(Br)cc1`, the Potency is 12.3 µM (active) in [1], 13.7 µM (active) in experiment [2], 15.4 µM (active) in experiment [3] and 13.7 µM (active) in [4]. The Potency entry in [5] and in experiment [6] was “inactive” each time.

Turning to `COc1cc(C(=O)OCCCN2CCCN(CCCOC(=O)c3cc(OC)c(OC)c(OC)c3)CC2)cc(OC)c1OC`, the Potency entry in experiment [1], in [7], in experiment [8], in [6] and in [9] was “inactive” in each case. Also, the Potency was 8.41 µM (active) in experiment [2], 15 µM (active) in [3] and 8.41 µM (active) in experiment [4].

Take `CN(C)CCN(Cc1ccccc1)c1ccccn1`: the Potency entry in experiment [1], in experiment [2], in [3], in [4] and in [6] was “inactive” throughout.

For `CCOC(=O)COC(=O)c1cc(Oc2ccc(C(F)(F)F)cc2Cl)ccc1[N+](=O)[O-]`, the Potency entry in experiment [1], in experiment [7], in [8], in experiment [6] and in experiment [9] was “inactive” in each case. The results for the Potency in experiment [2], in [3] and in experiment [4] were 21.7 µM (active), 12.2 µM (active) and 19.3 µM (active), respectively.

As to `COc1ccc(S(=O)(=O)N2C(=O)[C@@](c3ccccc3OC)(N3C[C@H](O)C[C@H]3C(=O)N(C)C)c3cc(Cl)ccc32)c(OC)c1`, the Potency entry in experiment [1], in experiment [8] and in experiment [6] was “inactive” throughout. For the same compound, the Potency in [2] was 48.6 µM (active); in experiment [3], 61.1 µM (active); in experiment [4], 48.6 µM (active); in [10], 17.4 µM (active).

Consider `CCOC(=O)C1=C[C@]2(CC)CCCN3CCc4c(n1c1ccccc41)[C@@H]32`, for which the Potency entry in experiment [1] and in [6] was “inactive” each time. In addition, the Potency in experiment [2] is 10.6 µM (active) and 6.68 µM (active); in experiment [3], 10.6 µM (active) and 9.44 µM (active); in experiment [4] it was 16.8 µM (active) and 10.6 µM (active).
